Measurements from PubChem BioAssay (NCATS).
Results filed as inconclusive are left out. Activity calls are given as the source filed them. Calls come from the whole dose curve; as a rule, active = well fitted inhibition curve with a large enough effect; inconclusive = small, poorly fitted or top-dose-only effect; inactive = flat fitted curve, though single readings scatter.

Tests used:
[1] = qHTS profiling for inhibitors of Plasmodium falciparum proliferation (AID 504749); note: nearly all actives have a fitted effect of over 60% in size;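 for activity, negative = inhibition: 0% = DMSO vehicle and full inhibition = artemisinin control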; conditions: P. falciparum in erythrocytes, SYBR Green DNA, 72 h
How it was run: (§1)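 SYBR Green fluorescence of parasite DNA, read after lysis and overnight dark incubation, measured growth over 72 h in erythrocyte culture at 0.3% parasitemia and 2.5% hematocrit. Data normalised to DMSO and 0.29 uM artemisinin, with plate-drift correction.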

7G8 = experiment: as above; conditions: P. falciparum in erythrocytes, SYBR Green DNA, 72 h; series mostly up to 28.7 µM
How it was run: as §1

AA1029 = experiment: as above; conditions: P. falciparum in erythrocytes, SYBR Green DNA, 72 h; series mostly up to 28.7 µM
How it was run: as §1

ATS189 = experiment: as above; conditions: P. falciparum in erythrocytes, SYBR Green DNA, 72 h; series mostly up to 28.7 µM
How it was run: as §1

CP185 = experiment: as above; conditions: P. falciparum in erythrocytes, SYBR Green DNA, 72 h; series mostly up to 28.7 µM
How it was run: as §1

CP191 = experiment: as above; conditions: P. falciparum in erythrocytes, SYBR Green DNA, 72 h; series mostly up to 28.7 µM
How it was run: as §1

CP192 = experiment: as above; conditions: P. falciparum in erythrocytes, SYBR Green DNA, 72 h; series mostly up to 28.7 µM
How it was run: as §1

CP194 = experiment: as above; conditions: P. falciparum in erythrocytes, SYBR Green DNA, 72 h; series mostly up to 28.7 µM
How it was run: as §1

CP201 = experiment: as above; conditions: P. falciparum in erythrocytes, SYBR Green DNA, 72 h; series mostly up to 28.7 µM
How it was run: as §1

CP211 = experiment: as above; conditions: P. falciparum in erythrocytes, SYBR Green DNA, 72 h; series mostly up to 28.7 µM
How it was run: as §1

CP217 = experiment: as above; conditions: P. falciparum in erythrocytes, SYBR Green DNA, 72 h; series mostly up to 28.7 µM
How it was run: as §1

CP237 = experiment: as above; conditions: P. falciparum in erythrocytes, SYBR Green DNA, 72 h; series mostly up to 28.7 µM
How it was run: as §1

3D7 = experiment: as above; conditions: P. falciparum in erythrocytes, SYBR Green DNA, 72 h; series mostly up to 28.7 µM
How it was run: as §1

AS120 = experiment: as above; conditions: P. falciparum in erythrocytes, SYBR Green DNA, 72 h; series mostly up to 28.7 µM
How it was run: as §1

ATS95 = experiment: as above; conditions: P. falciparum in erythrocytes, SYBR Green DNA, 72 h; series mostly up to 28.7 µM
How it was run: as §1

C2A = experiment: as above; conditions: P. falciparum in erythrocytes, SYBR Green DNA, 72 h; series mostly up to 28.7 µM
How it was run: as §1

CP215 = experiment: as above; conditions: P. falciparum in erythrocytes, SYBR Green DNA, 72 h; series mostly up to 28.7 µM
How it was run: as §1

CP238 = experiment: as above; conditions: P. falciparum in erythrocytes, SYBR Green DNA, 72 h; series mostly up to 28.7 µM
How it was run: as §1

CP247 = experiment: as above; conditions: P. falciparum in erythrocytes, SYBR Green DNA, 72 h; series mostly up to 28.7 µM
How it was run: as §1

CP203 = experiment: as above; conditions: P. falciparum in erythrocytes, SYBR Green DNA, 72 h; series mostly up to 28.7 µM
How it was run: as §1

[2] = at 12.8 µM (top of the series), parasite line A
[3] = at 12.8 µM (top of the series), parasite line B
[4] = at 28.7 µM (top of the series), parasite line A
[5] = at 28.7 µM (top of the series), parasite line B
Potency is the fitted concentration of half-maximal effect.

CN1CCN(CCCN2c3ccccc3Sc3ccc(S(=O)(=O)N(C)C)cc32)CC1
active: Potency (7G8) 891 nM | Potency (ATS189) 3.55 µM | Potency (CP191) 3.98 µM | Potency (CP217) 3.98 µM | Potency (CP237) 3.98 µM
inactive: activity, negative = inhibition [1, 2] 5.01% | activity, negative = inhibition [1, 3] -5.83% | Potency (AA1029) | Potency (CP185) | Potency (CP192) | Potency (CP194) | Potency (CP201) | Potency (CP211)

CCCN1CCCC[C@H]1C(=O)Nc1c(C)cccc1C
inactive: activity, negative = inhibition [1, 4] 9.76% | activity, negative = inhibition [1, 5] 10.7% | Potency (3D7) | Potency (AA1029) | Potency (AS120) | Potency (ATS189) | Potency (ATS95) | Potency (C2A) | Potency (CP185) | Potency (CP191) | Potency (CP192) | Potency (CP194) | Potency (CP201) | Potency (CP211) | Potency (CP215) | Potency (CP217) | Potency (CP238) | Potency (CP247)
active: Potency (CP237) 6.31 µM

CCCCOc1cc(C(=O)NCCN(CC)CC)c2ccccc2n1
inactive: activity, negative = inhibition [1, 2] 7.49% | activity, negative = inhibition [1, 3] 7.29% | Potency (3D7) | Potency (AA1029) | Potency (AS120) | Potency (ATS189) | Potency (ATS95) | Potency (C2A) | Potency (CP185) | Potency (CP192) | Potency (CP194) | Potency (CP201) | Potency (CP203) | Potency (CP211) | Potency (CP215) | Potency (CP217) | Potency (CP237) | Potency (CP238) | Potency (CP247)

CC(O)C(=O)O (stereo unspecified)
inactive: activity, negative = inhibition [1, 4] 1.12% | activity, negative = inhibition [1, 5] 5.39% | Potency (7G8) | Potency (AA1029) | Potency (AS120) | Potency (ATS189) | Potency (C2A) | Potency (CP185) | Potency (CP191) | Potency (CP192) | Potency (CP194) | Potency (CP201) | Potency (CP203) | Potency (CP211) | Potency (CP217) | Potency (CP237) | Potency (CP238) | Potency (CP247)

C[C@@H](CN(C)C)CN1c2ccccc2Sc2ccccc21
inactive: activity, negative = inhibition [1, 2] 1.53% | activity, negative = inhibition [1, 3] 7.77% | Potency (3D7) | Potency (AA1029) | Potency (AS120) | Potency (ATS189) | Potency (ATS95) | Potency (C2A) | Potency (CP185) | Potency (CP192) | Potency (CP211) | Potency (CP215) | Potency (CP217) | Potency (CP237) | Potency (CP238) | Potency (CP247)

CCN1CCN(c2cc3c(cc2F)c(=O)c(C(=O)O)cn3C2CC2)CC1
inactive: activity, negative = inhibition [1, 4] -8.55% | activity, negative = inhibition [1, 5] -3.41% | Potency (3D7) | Potency (AA1029) | Potency (AS120) | Potency (ATS189) | Potency (ATS95) | Potency (C2A) | Potency (CP185) | Potency (CP191) | Potency (CP192) | Potency (CP194) | Potency (CP201) | Potency (CP211) | Potency (CP215) | Potency (CP217) | Potency (CP238) | Potency (CP247)

COCc1c(C(C)C)nc(C(C)C)c(/C=C/[C@@H](O)C[C@@H](O)CC(=O)O)c1-c1ccc(F)cc1
inactive: activity, negative = inhibition [1, 4] -9.49% | activity, negative = inhibition [1, 5] -12.9% | Potency (3D7) | Potency (AA1029) | Potency (AS120) | Potency (ATS189) | Potency (ATS95) | Potency (C2A) | Potency (CP185) | Potency (CP191) | Potency (CP192) | Potency (CP194) | Potency (CP201) | Potency (CP203) | Potency (CP211) | Potency (CP217) | Potency (CP237) | Potency (CP238)

c1ccc(-c2ccc(C(c3ccccc3)n3ccnc3)cc2)cc1 (stereo unspecified)
active: Potency ([1]; parasite line B) 11.2 µM | Potency (7G8) 2000 nM | Potency (AS120) 3.98 µM | Potency (ATS189) 8.91 µM | Potency (CP185) 10 µM | Potency (CP191) 11.2 µM | Potency (CP192) 10.7 µM | Potency (CP203) 15.1 µM | Potency (CP211) 19 µM | Potency (CP215) 15.1 µM | Potency (CP217) 8.91 µM | Potency (CP237) 8.91 µM | Potency (CP247) 7.94 µM

Oc1ccc(Cl)c2cccnc12
inactive: activity, negative = inhibition [1, 4] -27% | Potency (AA1029) | Potency (AS120) | Potency (ATS189) | Potency (ATS95) | Potency (C2A) | Potency (CP185) | Potency (CP192) | Potency (CP194) | Potency (CP201) | Potency (CP203) | Potency (CP211) | Potency (CP215) | Potency (CP217) | Potency (CP238) | Potency (CP247)

COC(=O)[C@H]1[C@H]2C[C@H]3c4[nH]c5ccccc5c4CCN3C[C@H]2CC[C@@H]1O
inactive: Potency (CP192) | Potency (CP194) | Potency (CP201) | Potency (CP203) | Potency (CP211) | Potency (CP215)
